From PubChem BioAssay
Compounds with a hit are over-represented: about 21% of the library has one in this group of screens.
CHX counter: counter-screen hit for Shiga toxin inhibitors, cycloheximide. cell reporter, cycloheximide protein synthesis inhibition counterscreen. max response, %. hit rate 12% among 300,000; in the data active = max response mostly above about 13%, no sharp cut-off; inactive = mostly below about 14%; note: read at 38.3 µM for the half of the compounds with a filed dose; 0% is about no effect
Shiga inhibitor: blocks Shiga toxin action in Vero cells; Vero cells, Shiga toxin protein synthesis inhibition reporter; inhibition, % at 38.7 µM; hit rate 9.2% among 290,000; AID 2315; in the data active = inhibition mostly above about 28%, no sharp cut-off; inactive = mostly below about 43%; note: 0% is about no effect
HCV inhibitor: HCV inhibition; Huh7.5.1 HCVcc-Cre infection, luciferase reporter, 44 h; Potency, µM (highest dose often 41.8 µM), for inactives: at the highest dose activity change, negative = inhibition, most hits filed as inhibitors; hit rate 3.4% among 340,000; AID 651820; note: potency is the fitted concentration of half-maximal effect; % is set by controls: 0 for no effect and ±100 for the full control effect
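Reporter virus HCVcc-Cre (~0.5 moi) infects cells exposed to compound; seeding density 1,000 cells/well with 4 h settling beforehand. Luminescence, 15 sec read, taken 44 h post-infection following a 15 min RT substrate incubation.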
Pf growth 48h: inhibits P. falciparum growth in the first generation, 48 h; P. falciparum luciferase growth in erythrocytes, 48 h; Potency, µM (series often up to 28.7 µM), without a hit: at the highest dose activity change, negative = inhibition, most hits filed as inhibitors; hit rate 5.9% among 310,000; AID 504832; note: potency is the fitted concentration of half-maximal effect; % is set by controls: 0 for no effect and ±100 for the full control effect
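A one-generation exposure of luciferase-tagged malaria parasites in RPMI 1640/Albumax erythrocyte culture, 37 C and 5% CO2. Inhibition is inferred from decreased luminescence after adding detection reagent.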
AMA1-RON2 inh: AMA1-RON2 (P. falciparum) interaction inhibition; AlphaScreen AMA1-biotinylated RON2 peptide binding; Potency, µM (top dose mostly 58.2 µM), without a hit: at the top dose activity change, negative = inhibition, most hits filed as inhibitors; hit rate 0.2% among 360,000; AID 720542;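 note: potency is the fitted concentration of half-maximal effect; 0% = vehicle wells and -100% = peptide control; nearly all actives have a fitted effect of over 45% in size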
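AMA1 (3D7) with his tag at 25 nM final met compounds first, then biotinylated RON2 peptide at 25 nM; detection used donor plus acceptor beads, 10 µg/mL apiece, read by AlphaScreen after 30 min at room temperature.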
Pf growth 96h: P. falciparum growth inhibition at 96 hours; P. falciparum luciferase reporter growth, 96 h; Potency, µM (titrated, usually from 28.7 µM), inactives show top-dose activity change, negative = inhibition, hits mostly inhibitors; hit rate 6.9% among 320,000; note: potency is the fitted concentration of half-maximal effect; % is set by controls: 0 for no effect and ±100 for the full control effect
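Erythrocytes infected with luciferase-expressing P. falciparum were dispensed at 2% hematocrit and 0.05% parasitemia (final), then incubated with compounds 96 hours at 37 C in 5% CO2. Luminescence after detection reagent addition reported growth.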
Numbers without * were called inactive; u = inconclusive; x = no result shown; [ ] = another dose, or the depositor's remark. Unless noted, calls come from the whole dose curve; as a rule, active = well fitted curve in the direction sought with a large enough effect; inconclusive = small, poorly fitted or top-dose-only effect, or another doubt; inactive = no such curve, though single readings can be large; an effect the other way counts as inactive or inconclusive.

SMILES | CHX counter | Shiga inhibitor | HCV inhibitor | Pf growth 48h | AMA1-RON2 inh | Pf growth 96h
COc1cc(Br)cc(/C=C/c2ccc3cccc(O)c3n2)c1O | 32* | 75* | u | -12%[0.00184 µM] | 117% | 10%
CCC(=O)Nc1ccc(OCC2CCCO2)cc1 (centres undefined) | 9 | 5 | 6% | 41% | 13% | 12µM*
CCc1ccc2nc3sc(C(=O)N4CCc5ccccc54)c(N)c3cc2c1 | 6 | 38 | -10%[0.335 µM] | 7% | x | 48%
CCO[C@@H]1OC(C(=O)N2CCCCCCC2)=C[C@H](c2csc3ccccc23)[C@H]1CCCO | -2 | -21 | -16%[8.37 µM] | 8.3µM* | -8% | u
COc1ccc(S(=O)(=O)N2CCCCCC2)cc1C(=O)N(C)CCOc1ccc(Cl)cc1 | x | x | u | 13µM* | -2% | u
C/C(=N\NC(=S)Nc1c(C)cccc1C)c1ccc(O)cc1 | 0 | -10 | -28% | -24% | 72% | 0%
COc1ccc(CC(=O)N(Cc2ccccc2)c2ccc(C)cc2)cc1OC | -3 | -10 | -12% | 0% | -2% | u
CC(C)(C)c1csc(NNC(=O)c2ccc(Cl)cc2)n1 | 29* | 64* | u | u | 81% | u
COc1ccc(S(=O)(=O)N2CCOCC2)cc1C(=O)NC1CCCCCC1 | x | x | -7% | -24% | -3% | u
Cc1nn(C)cc1C1C2=C(CC(C)(C)CC2=O)N(c2ccccc2)C2=C1C(=O)CC(C)(C)C2 | 1 | -3 | -2% | x | -6% | 3.7µM*
Cc1cccc(NC(=O)CN2C(=O)N/C(=C\c3ccccc3OCc3ccc(C(=O)O)cc3)C2=O)c1 | -1 | -13 | 19% | -17% | 4% | 14%
O=c1nc(N/N=C/C=C/c2ccccc2)cn[nH]1 | 37* | 67* | 11% | 72% | 32% | u
OCCC1CN(Cc2ccccc2O)CCN1CCc1ccccc1 (centres undefined) | -2 | 3 | -1% | 9.3µM* | -10% | 32%
Cc1ccc(O)c(NC(=O)c2cc([N+](=O)[O-])ccc2Cl)c1 | 13 | 26 | -18% | 9.3µM* | -3% | 30%
COc1cc(/C=N/NC(=O)C(=O)/C=C2\NC(C)(C)Cc3ccccc32)ccc1O | 6 | -2 | u | u | 42% | u
CC(C)c1ccc(/C=C/C2=NNC(=O)CC2)cc1 | 32* | 85* | -7% | 95% | -5% | 111%
CCN(CC)CCN1C(=O)c2oc3ccccc3c(=O)c2C1c1cccc(Br)c1 (centres undefined) | -3 | 25 | 10% | u | 14% | 0.93µM*
O=C(CSc1nnc(-c2ccccc2)c2ccccc12)NCCN1C(=O)CSC1=O | x | x | 1% | -13% | -8% | u
COCC(=O)Nc1ccc(C(=O)Nc2ccccc2Cl)cc1 | 33* | 92* | x | 76% | x | 193%
CCOc1ccc(CC(=O)N/N=C(\C)c2cccnc2)cc1 | 4 | -9 | -12% | -12% | 8% | -22%
Cc1cccc(C(=O)OCC(=O)N(CC(C)C)c2c(N)n(Cc3ccccc3)c(=O)[nH]c2=O)c1O | x | x | 11% | -3% | 3% | 11%
Cc1ccc2cc3cc(C(=O)NCCN4CCOCC4)oc3nc2c1 | 8 | 12 | -29% | u | 6% | u
O=[N+]([O-])c1ccccc1CN1CCN(Cc2c[nH]c3ccccc23)CC1 | 1 | -3 | -16% | -22% | 11% | u
CCCCOc1ccc(OCCSc2nc3ccccc3n2CC(=O)O)cc1 | -3 | -5 | 24% | -14% | -7% | u
O=C(CNC(=O)c1ccc(-c2ccccc2)cc1)OCc1ccc(Br)cc1 | 39* | 68* | 6% | 33% | 3% | 0%
COc1cc(NC(=O)CCN2CCN(c3ccccc3OC)CC2)cc(OC)c1 | x | x | x | x | -5% | x
COc1nc(NCc2ccco2)nc(N2CCC(C)CC2)n1 | -3 | 16 | -23% | u | 0% | -14%
CC1(C)Oc2ccc3ccc(=O)oc3c2/C(=C/N)C1=O | -3 | 20 | -17% | 4% | 0% | 7%
